Some test systems named below: T-47D breast; BT-549 breast; MDA-MB-435 melanoma; SW-620 colon; MCF7 breast; HCT-116 colon; HCC-2998 colon; KM12 colon.
Holding throughout (experiment): NCI-60 one-dose screen, 48 h (100 = growth as untreated, 0 = no growth, -100 = all killed)
Settings in all cases: 10 µM unless noted

Molecules are shown by their SMILES. Compounds without any hit were thinned out: in the full panel of roughly 83,000, 20% have a hit.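 Plates (96-well) were seeded with cells, treated with compound at one concentration, and incubated for 48 hours before percent growth was determined.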 Values without a mark were called inactive. Activity calls are given as the source filed them. Rule for the calls: active = growth percent below 10; inactive = the rest.

For `CCCn1c(=O)[nH]c(N)c([C@H]2c3ccccc3Oc3[nH]c(=O)n(CCC)c(=O)c32)c1=O`, the growth in the experiment on T-47D breast was 34.7%; in the experiment with BT-549 breast, 42.8%; in the experiment on MDA-MB-435 melanoma, 84.4%; in the experiment with SW-620 colon, 61.2%; with MCF7 breast, 26.4%; with HCT-116 colon, 32.5%. In addition, the growth in the experiment with HCC-2998 colon was 104%; with KM12 colon, 99.8%.
Take `COc1ccc(S(=O)(=O)N2CCN(C)CC2)cc1NC(=O)c1[nH]c(C)c2c1CCCCC2=O`: the growth was 44.1% in the experiment with T-47D breast; 90.4% with BT-549 breast; 42.1% with MDA-MB-435 melanoma; 70.7% with SW-620 colon; 30% in the experiment with MCF7 breast; 53.5% in the experiment on HCT-116 colon. For the same compound, the growth is 64.4% in the experiment on HCC-2998 colon and 64.7% in the experiment with KM12 colon.
For the compound `CC1=NN(c2nc(-c3ccc(Cl)cc3)c(C#N)c(N3CCOCC3)n2)C(=O)C1`, the growth in the experiment with T-47D breast is 93.3%; in the experiment on BT-549 breast, 66.1%; with MDA-MB-435 melanoma, 87.8%; with SW-620 colon, 85.2%; with MCF7 breast, 94.4%; in the experiment on HCT-116 colon, 94.3%. The growth in the experiment on HCC-2998 colon is 98.5%; with KM12 colon, 99.7%.
On to `COc1cccc(/C=C2\SC(=Nc3ccc(NC(C)=O)cc3)NC2=O)c1OC`, for which the growth in the experiment on T-47D breast was 89.2%; in the experiment on BT-549 breast, 97.8%; with MDA-MB-435 melanoma, 52.1%; in the experiment on SW-620 colon it was 92%; in the experiment on MCF7 breast, 92.6%; with HCT-116 colon, 98%. Moreover, the growth in the experiment on HCC-2998 colon is 101%; in the experiment with KM12 colon, 89.4%.
`COc1ccc(/C=N/C2=C(C#N)C(c3ccc(N(C)C)cc3)c3ccc4ccccc4c3O2)cc1` (configuration not stated): the growth in the experiment with T-47D breast is 72%; with BT-549 breast it was 48.4%; with MDA-MB-435 melanoma, 4% (active); with SW-620 colon it was 46.1%; in the experiment with MCF7 breast it was 45%; with HCT-116 colon, 43.4%. Besides, the growth in the experiment on HCC-2998 colon was 96.3%; in the experiment on KM12 colon, 44.1%.
For the compound `COc1ccc(-c2nc3cc(C(=O)Nc4cc(OC)c(OC)c(OC)c4)ccc3n2C2CCCCC2)cc1`, the growth with T-47D breast was 97.4%; in the experiment on BT-549 breast it was 94.6%; in the experiment on MDA-MB-435 melanoma, 46%; in the experiment with SW-620 colon it was 92.5%; in the experiment on MCF7 breast, 91.2%; in the experiment on HCT-116 colon, 93.5%. Also, the growth with HCC-2998 colon is 104%; in the experiment on KM12 colon it was 91.9%.
For the compound `Cc1ccc(C2=NN3C(C2)c2cc(Br)ccc2OC32CCN(Cc3ccccc3)CC2)o1` (configuration not stated), the growth in the experiment with T-47D breast is 86.6%; with BT-549 breast, 92.4%; with MDA-MB-435 melanoma it was 94%; with SW-620 colon it was 97.2%; in the experiment with MCF7 breast, 77.3%; in the experiment on HCT-116 colon, 99.6%. In addition, the results for the growth with HCC-2998 colon and in the experiment with KM12 colon were 97.9% and 95.4%, respectively.
As to `COc1cc2c(cc1-c1c(C)noc1C)ncc1nc(C3CCCCC3)n([C@H](C)COC(F)F)c12`, the growth was 32.8% with T-47D breast; 58.7% with BT-549 breast; 34.1% in the experiment on MDA-MB-435 melanoma; 58.7% in the experiment with SW-620 colon; 18.3% with MCF7 breast; 28.4% in the experiment on HCT-116 colon. Further, the values for the growth with HCC-2998 colon and with KM12 colon were 43.7% and 46.3%, respectively.
Take `CSc1nc(Nc2cccc(NC(=O)CCl)c2)c(C#N)c(-c2cccc([N+](=O)[O-])c2)n1`: the growth with T-47D breast is 12.2%; in the experiment with BT-549 breast it was 14.3%; in the experiment with MDA-MB-435 melanoma it was 45.3%; in the experiment with SW-620 colon it was 7.84% (active); in the experiment on MCF7 breast, 0% (active); with HCT-116 colon, -6.05% (active). The growth with HCC-2998 colon is 105%; in the experiment with KM12 colon, 88.5%.
`O=C1NC(=S)NC(=O)C1CC(=O)n1c(-c2ccccc2)nc2ccccc21`: the growth was 95.3% in the experiment on T-47D breast; 100% in the experiment with BT-549 breast; 102% in the experiment on MDA-MB-435 melanoma; 98.6% in the experiment on SW-620 colon; 80.4% in the experiment on MCF7 breast; 104% in the experiment with HCT-116 colon. The growth in the experiment with HCC-2998 colon was 104%; with KM12 colon it was 101%.
`O=C(Cc1ccccc1Nc1c(Cl)cccc1Cl)NN1C(=O)/C(=C/c2ccc(Br)cc2)SC1=S`: the growth in the experiment on T-47D breast was 107%; in the experiment on BT-549 breast it was 105%; in the experiment on MDA-MB-435 melanoma, 107%; in the experiment with SW-620 colon it was 98.5%; in the experiment with MCF7 breast, 100%; in the experiment on HCT-116 colon it was 103%. Also, the growth in the experiment with HCC-2998 colon was 106%; in the experiment on KM12 colon it was 107%.
On to `COc1cc(-c2ccc3c(c2)NC(=O)/C3=C\c2ccc[nH]2)ccc1O`, for which the growth in the experiment on T-47D breast was 35.2%; with BT-549 breast, 46.5%; in the experiment on MDA-MB-435 melanoma, 12.2%; with SW-620 colon, 28.8%; in the experiment with MCF7 breast it was 6.69% (active); in the experiment with HCT-116 colon, 14.1%. Moreover, the growth in the experiment on HCC-2998 colon is 1.36% (active); in the experiment with KM12 colon, 1.34% (active).
Turning to `O=C(Cc1ccc(/C=C/C(=O)c2ncc[nH]2)cc1)Nc1ccccc1`, the growth was 39.9% with T-47D breast; 54.2% with BT-549 breast; 57.3% in the experiment on MDA-MB-435 melanoma; 14.2% in the experiment with SW-620 colon; 9.95% (active) with MCF7 breast; 44.2% in the experiment on HCT-116 colon. Besides, the growth with HCC-2998 colon was 90.4%; in the experiment with KM12 colon, 12.8%.
As to `CCN(CC)CCCCNc1c2ccc(Cl)cc2nc2ccc(OC)cc12`, the growth in the experiment on T-47D breast is -16.9% (active); in the experiment with BT-549 breast, -29.5% (active); with MDA-MB-435 melanoma, -89.2% (active); with SW-620 colon it was -24.8% (active); in the experiment with MCF7 breast, -30% (active); with HCT-116 colon, -39.5% (active). Further, the growth in the experiment with HCC-2998 colon is -78.6% (active); in the experiment on KM12 colon, -6.4% (active).

The values are drawn from PubChem BioAssay (NCI).
